Over roughly 110,000 compounds, “z-score” has its median near -0.1; the highest 2% begin near 2. What follows is part of a selection rich in the highest values, with near analogues and random picks from the rest. Activity calls are given as the source filed them.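 How the source made its calls: active means z-score in the third read window above 3 or below -3; inactive means the rest.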
Biological target: Metabotropic glutamate receptor 8 (Rattus norvegicus) (UniProt P70579)
Assay: mGluR8 Gi/Go-coupled signaling modulation – cell-based, rat, thallium flux, HTS, primary screen (AID 488969)
Conditions: HEK293 rat mGluR8, GIRK (G protein-gated inwardly rectifying potassium channel) thallium flux, FluoZin2; at 10 µM; stronger effect = higher value; submaximal glutamate (EC20) added with thallium

Sequence of Metabotropic glutamate receptor 8 (Rattus norvegicus) (P70579 whole entry, looked up): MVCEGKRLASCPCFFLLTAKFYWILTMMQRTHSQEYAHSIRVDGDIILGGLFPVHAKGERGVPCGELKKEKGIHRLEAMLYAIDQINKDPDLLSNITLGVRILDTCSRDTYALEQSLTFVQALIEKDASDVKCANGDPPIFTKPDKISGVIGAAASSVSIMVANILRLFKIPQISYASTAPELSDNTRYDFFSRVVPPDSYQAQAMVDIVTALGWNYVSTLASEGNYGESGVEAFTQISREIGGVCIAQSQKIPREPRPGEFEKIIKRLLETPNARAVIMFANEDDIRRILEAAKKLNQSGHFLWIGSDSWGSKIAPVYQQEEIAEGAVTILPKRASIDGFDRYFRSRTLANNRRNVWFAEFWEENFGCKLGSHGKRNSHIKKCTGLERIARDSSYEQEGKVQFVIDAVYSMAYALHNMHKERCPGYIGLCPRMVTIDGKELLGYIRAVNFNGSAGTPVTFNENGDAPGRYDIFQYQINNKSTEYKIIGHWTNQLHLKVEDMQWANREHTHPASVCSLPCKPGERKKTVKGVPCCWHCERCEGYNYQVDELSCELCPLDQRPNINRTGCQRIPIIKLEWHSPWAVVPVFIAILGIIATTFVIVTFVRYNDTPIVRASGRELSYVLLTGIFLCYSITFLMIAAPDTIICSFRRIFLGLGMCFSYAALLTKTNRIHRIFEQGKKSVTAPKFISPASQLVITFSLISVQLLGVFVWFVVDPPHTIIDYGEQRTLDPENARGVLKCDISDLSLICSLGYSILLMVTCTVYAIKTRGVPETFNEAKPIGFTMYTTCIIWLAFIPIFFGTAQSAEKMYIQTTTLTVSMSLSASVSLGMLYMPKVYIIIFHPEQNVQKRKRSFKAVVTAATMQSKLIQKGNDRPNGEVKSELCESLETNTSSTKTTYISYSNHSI

| Structure (SMILES) | z-score |
| --- | --- |
| CCOC(=O)c1csc(NC(=O)CSc2nnnn2-c2ccc(OC)cc2)n1 | 0.0329 |
| Cc1cccc(N/C=C/c2onc(C)c2[N+](=O)[O-])c1 | 1.43 |
| COc1ccc(-n2c(C)nc3cc(C(=O)NCc4ccco4)ccc32)cc1 | 2.54 |
| CCCCCn1c(=O)[nH]c2cc(C(=O)N3CCN(CC)CC3)ccc2c1=O | 0.0715 |
| CCOC(=O)c1sc(NC(=S)NC(=O)c2ccco2)nc1C | 7.57 (active) |
| CCCc1nc(NCC2CCCO2)c2nnn(Cc3ccccc3)c2n1 (configuration not stated) | -0.932 |
| O=C(Nc1ccc(Cl)cn1)c1cccc(F)c1 | 0.192 |
| COC(=O)c1sccc1NC(=O)CSc1ccccc1NS(=O)(=O)c1ccc(Br)cc1 | 2.31 |
| CC(C)C(=O)NC(=S)N(Cc1ccccc1)Cc1ccccc1 | 9.57 (active) |
| Cc1cc(C)n(-c2ccc(C(=O)OCC(=O)Nc3ccc(S(=O)(=O)N4CCCCC4)cc3)cc2)n1 | -0.00692 |
| O=C(CSc1c[nH]c2ccccc12)NCC1CCCO1 (configuration not stated) | -0.0605 |
| CC1CC(C)CN(CCOCCSc2ccccc2)C1 (configuration not stated) | 0.729 |
| Nc1cc(=O)[nH]c(SCc2cccc(Cl)c2)n1 | -0.406 |
| CC1CN(Cc2ccccn2)CCC1=O (configuration not stated) | -0.215 |
| CCOc1ccc(C(=O)NC(=S)Nc2ccc(NC(=O)c3ccco3)c(C)c2)cc1[N+](=O)[O-] | -0.187 |
| CCOC(=O)Nc1nnc(-c2ccc(OC)cc2)s1 | 0.0823 |
| O=C(NC1(C(F)(F)F)NC(=O)N(Cc2cccnc2)C1=O)c1ccc(F)cc1 (configuration not stated) | 0.269 |
| O=C(CC1C(=O)N(c2ccccc2)C(=S)N1c1ccccc1)c1ccccc1 (configuration not stated) | 0.466 |
| CN1C(=O)NC(c2ccccc2)C2=C1CN(CCc1ccccc1)C2=O (configuration not stated) | 0.0172 |
| Cc1cc(-c2nn(-c3ccccc3)cc2/C=C2\SC(N)=NC2=O)ccc1OC(C)C | -0.0568 |
| CCN(CC)S(=O)(=O)c1ccc(-c2nnc(SCC(=O)Nc3ccc(OC)c(OC)c3)o2)cc1 | 0.581 |
| CCCCn1c(SCC(=O)/C(C#N)=C(\C)N)nc2ccccc2c1=O | 5.63 (active) |
| O=C(NC(=S)N1CCOCC1)c1ccc([N+](=O)[O-])cc1 | 0.875 |
| N#C/C(=C\c1c(N2CCC(C(N)=O)CC2)nc2ccccn2c1=O)C(=O)NCc1ccco1 | -0.0915 |

| Structure (SMILES) | z-score |
| --- | --- |
| CCC(=O)NC(=S)Nc1ccccc1C(F)(F)F | 0.0622 |
| Cc1ccc(NC(=O)CSc2nccn2Cc2ccccc2)cc1C | -0.465 |
| O=C(Cc1cccs1)Nc1nc2c(ccc3ccccc32)s1 | 0.34 |
| CC1=C(C(=O)Nc2cc(C)ccc2C)C(c2cccs2)NC(=S)N1 (configuration not stated) | -0.0019 |
| O=C(Cc1csc(N2CCOCC2)n1)N/N=C/c1ccc(Cl)cc1Cl | -0.885 |
| CCOc1ccccc1Oc1c(C)oc2c(CN3CCN(CCO)CC3)c(O)ccc2c1=O | -0.395 |
| O=C(CN1CCCCCCC1)N/N=C/c1ccc(F)cc1F | -0.63 |
| O=C(CCCCCN1C(=O)c2ccccc2C1=O)Nc1ccc(F)cc1 | -0.0499 |
| C=CCn1c(CCNC(=O)c2ccccc2F)nnc1SCC(=O)Nc1nc(C)cs1 | 0.0314 |
| Cc1cccc(NC(=O)CSc2nc(N)cc(N)n2)c1 | -0.298 |
| COc1ccc2cc(C(c3nnnn3C3CCCCC3)N3CCCCCC3)c3nnnn3c2c1 (configuration not stated) | -0.929 |
| COc1ccccc1/C=C1\NC(=S)N(CC2CCCO2)C1=O (configuration not stated) | 0.246 |
| CC(=O)Nc1ccc(S(=O)(=O)Nc2nc3ccccc3nc2Nc2ccc(S(N)(=O)=O)cc2)cc1 | -0.462 |
| O=C(NC(=S)Nc1ccc(N2CCOCC2)cc1)c1cccc(Cl)c1 | 4.95 (active) |
| COc1ccc(CNC(=O)CN(c2cc(C)cc(C)c2)S(=O)(=O)c2c(C)noc2C)cc1 | -0.0907 |
| COc1cc(C(=S)N2CCCC2)cc(OC)c1O | 0.304 |
| COc1ccc(C(=O)N2C(=S)NC(=O)/C2=C\c2ccc(C)cc2)cc1 | 2.75 |
| Cc1cccc(C)c1-n1c(SCC(=O)N2CC(=O)Nc3ccccc32)nc2ccccc2c1=O | -0.109 |
| c1ccc2c(c1)c1ccccc1n2CN1CCOCC1 | -0.144 |
| O=C(Nc1nnc(C2=COCCO2)o1)c1ccc(Cl)cc1 | 0.709 |
| COc1cccc(C(=O)Nc2ccccc2)c1 | -0.0644 |
| O=C(O)C1C2C=CC(C2)C1C(=O)NCCc1ccccc1 (configuration not stated) | -0.122 |
| C/C=C/COC(=O)c1[nH]c2c(c1C)C(=O)CC(c1ccco1)C2 (configuration not stated) | -0.237 |
| Brc1ccccc1-c1nnc2sc(Cc3ccccc3)nn12 | -2.32 |

| Structure (SMILES) | z-score |
| --- | --- |
| Cc1ccc(N=Nc2ccc(O)c3ncccc23)cc1 | 2.05 |
| CC1(C)Cc2c(sc3[nH]c(=S)n(Cc4ccco4)c(=O)c23)CO1 | 8.31 (active) |
| CNC(=S)N/N=C(\C)c1ccc(Cl)s1 | 3.13 (active) |
| O=c1c(C(c2ccccc2)c2c(O)sc3ccccc3c2=O)c(O)sc2ccccc12 | 7.03 (active) |
| O=S(=O)(NCC1CCCO1)c1ccc(S(=O)(=O)N2CCc3ccccc3C2)cc1 (configuration not stated) | 0.1 |
| O=C(N1CCOCC1)N1CCN(C(=O)N2CCOCC2)CC1 | -0.108 |
| COc1cc(OC)cc(C(=O)NC(=S)NNC(=O)Cc2cccs2)c1 | 2.21 |
| CCOC(=O)c1ccc(Oc2nc(NC)nc(OC)n2)cc1 | -0.524 |
| O=C(NNS(=O)(=O)c1cc(Cl)cc(Cl)c1)c1sccc1-n1cccc1 | 1.93 |
| CCn1cnc2cc(NCc3nc4ccccc4n3Cc3ccccc3)ccc21 | -0.34 |
| CC(C)(C)C1CCc2c(C(=O)N/N=C/c3cccs3)csc2C1 (configuration not stated) | 3.34 (active) |
| Cc1ccsc1/C=C1/SC(N2CC(C)OC(C)C2)=NC1=O (configuration not stated) | -0.238 |
| Cc1ccc(N=Nc2c(O)n(CN3CCOCC3)c3ccccc23)cc1 | -0.152 |
| O=C(Nc1ncc(Br)s1)C(Cc1ccccc1)n1cccc1 (configuration not stated) | 7 (active) |
| CC1(C)CC(=O)c2c(nc3ccccc3c2N)C1 | -1.01 |
| Cc1c(NCc2cc(Cl)ccc2O)c(=O)n(-c2ccccc2)n1C | -0.0479 |
| COC(=O)N/N=C/c1ccc([N+](=O)[O-])o1 | -0.0263 |
| O=C(Nc1ccc(N2CCN(C(=O)c3ccco3)CC2)c(Cl)c1)c1c(F)c(F)c(F)c(F)c1F | -0.334 |
| COC(=O)c1cc(NS(=O)(=O)c2ccc(NCc3cccnc3)c(N)c2)cc(C(=O)OC)c1 | -0.104 |
| CCOC(=O)c1c(NC(=O)CSc2nncs2)sc(C)c1-c1ccccc1 | -0.117 |
| COc1cc(OC)cc(C(=O)NCc2nc(-c3ccccc3)no2)c1 | -0.942 |
| COc1ccc(/C=C(/C(=O)c2ccc(Cl)cc2Cl)n2cncn2)cc1 | 0.0171 |
| CNC(=S)N(Cc1ccc2c(c1)OCO2)C1CC(=O)N(c2ccc(F)cc2)C1=O (configuration not stated) | 0.0865 |
| COC(=O)C1=C(C)NC(C)=C(C(=O)OC)C1C(=O)OCC(=O)N1c2ccccc2CC1C (configuration not stated) | 0.131 |

| Structure (SMILES) | z-score |
| --- | --- |
| Cc1cccnc1NC(=O)C1CCCN(S(=O)(=O)c2ccc3c(c2)oc(=O)n3C)C1 (configuration not stated) | 0.166 |
| CCOC(=O)c1c(NC(=O)CSc2nnc(C)c(=O)[nH]2)sc2c1CCCC2 | -0.522 |
| O=C(NCC1CCCO1)c1ccc(CS(=O)(=O)c2c(Cl)cccc2Cl)o1 (configuration not stated) | -0.0453 |
| CC(CN1CCCCC1)OC(=O)c1ccc(Cl)cc1Cl (configuration not stated) | 2.27 |
| COc1ccc(S(=O)(=O)N(CCc2ccccc2)CC(=O)NC(C)C)cc1 | -0.387 |
| O=C(Nc1cccc(-c2nnc(-c3ccccc3)o2)c1)C1CCCCC1 | -0.0325 |
| Cc1c(Cl)cccc1-n1ccnc1SCC(=O)O | -0.317 |
| O=C(NC(=S)NNC(=O)c1ccccc1[N+](=O)[O-])c1ccccc1 | -0.00864 |
| O=C(c1cnccn1)N(c1ccccc1)C1(C(=O)NC2CCCC2)CCCCC1 | 0.00523 |
| C/C(=N\NC(=O)c1ccccc1O)c1ccc(Br)s1 | 2.99 |
| Cc1cccc(C)c1NC(=S)NC(=O)c1ccccc1F | 7.93 (active) |
| COc1cccc(Nc2nc(C)cc(C)c2C#N)c1 | -0.0986 |
| CCOC(=O)c1cnc(SCC(=O)Nc2nnc(CC)s2)nc1N | 0.763 |
| Cc1ccc2c(CC(=O)NC3CCCc4ccccc43)coc2c1 (configuration not stated) | 4.11 (active) |
| CCOC(=O)C1CCN(CCC(=O)Nc2cccc(Cl)c2C)CC1 | 0.732 |
| Cc1nn2c3c(cnc2c1-c1ccccc1)C(=O)CCC3 | -0.149 |
| O=C(Cc1ccc(Cl)cc1)Nc1ccc(N2CCN(C(=O)c3ccco3)CC2)cc1 | 0.107 |
| CS(=O)(=O)N(CC(=O)N1CCN(c2ccccc2)CC1)c1ccc(Cl)c(C(F)(F)F)c1 | -0.0753 |
| Cc1nn(-c2ccccc2)c2[nH]c(=O)c(CNCc3ccc4c(c3)OCO4)cc12 | -0.638 |
| CCCCCCCC1CC(CSc2ncn[nH]2)OC1=O (configuration not stated) | 5.73 (active) |
| CCCN1C(=O)/C(=C/c2ccc(N3CCCC3)c(C)c2)NC1=S | 11 (active) |
| S=C(NCc1ccccc1)NCc1ccc2c(c1)OCO2 | 1.86 |
| CN1C(=O)NC(c2ccccc2)C2=C1CN(Cc1ccccc1)C2=O (configuration not stated) | 7.33 (active) |
| Cc1c(N2C(=O)CS/C2=N\N=C\c2ccc(Cl)cc2)c(=O)n(-c2ccccc2)n1C | -0.118 |

| Structure (SMILES) | z-score |
| --- | --- |
| CC(C)Oc1cccc(C(=O)NC(=S)Nc2ccc3c4c(cccc24)CC3)c1 | 1.24 |
| COc1ccc(COC(=O)NNC(=O)c2ccccc2Cl)cc1 | 0.289 |
| Cc1cc(C)nc(N=Nc2c(O)n(Cc3ccc(Cl)cc3)c3ccccc23)n1 | 0.0163 |
| CN1CC2=Cc3ccccc3OC23Oc2ccccc2C=C3C1 | 2.01 |
| Cc1cc(C)cc(-n2c(SC(C)C(=O)NCc3ccc4c(c3)OCO4)nc3ccccc3c2=O)c1 (configuration not stated) | -0.19 |
| C=CCNC(=S)Nc1ccc(F)cc1F | -0.172 |
| N=c1sccn1CC(=O)Nc1ccc(S(=O)(=O)N2CCOCC2)cc1 | 2.19 |
| CCOC(=O)c1cc2c(nc1NC(=S)Nc1ccccc1)CC(C)(C)OC2 | -0.292 |
| C/C(Cc1ccccc1)=N\NC(=O)c1ccc(F)cc1 | 0.49 |
| CC(Oc1ccc(Cl)cc1Cl)C(=O)NN=C1CCN(C)CC1 (configuration not stated) | -0.0448 |
| CC(=O)/C=C/c1ccc2ccccc2n1 | 0.038 |
| N#CC1(Cc2ccccc2)c2ccccc2C=CN1C(=O)c1ccccc1 (configuration not stated) | -0.211 |
| COc1cccc(NC(=O)C(Sc2nnc3ccccn23)c2ccccc2)c1 (configuration not stated) | -0.184 |
| Cc1ccc(S(=O)(=O)Nc2cc(C(F)(F)F)ccc2N2CCOCC2)cc1 | 0.266 |
| CC1(C)C2CC=C(/C=N/n3cnnc3)C1C2 (configuration not stated) | 2 |
| CCOC(=O)c1c(NS(=O)(=O)c2cccc(OC)c2)sc2c1CCC2 | 16.9 (active) |
| COC(=O)c1c(NC(=O)COC(=O)c2ccc(C)s2)sc2c1CCCCC2 | 0.122 |
| COc1ccc(-c2c[n+]3c4n2CCCCC4=C(c2ccc(Br)cc2)C3)cc1 | 1.54 |
| Cc1ccc(NC(=S)c2nc3ccccc3[nH]2)cc1 | -1.02 |
| COc1cccc(NC(=O)Cn2cc3c(n2)CCCCC3)c1 | 2.89 |
| CCOC(=O)c1cnc(-n2nc(C)cc2C)nc1Nc1ccccc1OC | 0.0785 |
